Gal4-VP16 FLuc = Gal4-VP16 reporter inhibition counter-screen; Drosophila S2 Gal4-VP16 UAS-luciferase, luminescence, 20 h; AID 2546; Potency, µM (doses to about 53.6 µM), inactives show at the top dose activity, negative = inhibition, actives largely listed as inhibitors; actives 3.5% (n = 310,000);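 further: Gal4-VP16 expression switched on by copper sulfate through the metallothionein promoter; nearly all actives have a fitted effect of over 50% in size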
TDP1 cell noCPT = qHTS for Inhibitors of human tyrosyl-DNA phosphodiesterase 1 (TDP1): qHTS in cells in absence of CPT | DT40 Tdp1-/- hTDP1 cells, no CPT, ATP luminescence, 48 h | Potency, µM (top dose mostly 46.2 µM), for inactives: top-dose activity change, negative = growth inhibition, hits mostly inhibitors | actives 15% (n = 420,000) | AID 686978, 2013; further: nearly all actives have a fitted effect of over 55% in size
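Camptothecin absent (DMSO only). Human TDP1-complemented DT40 knockout cells, 400 cells/well, 37 °C for minimum 48 hr; ATP measured via CellTiter-Glo, 30 min dark incubation, luminescence.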
RORg inh = ROR gamma (mouse) transcription inhibition. P51450. Drosophila S2 Gal4-RORgamma UAS-luciferase reporter, 20 h. Potency, µM (highest dose often 53.6 µM), inactives show top-dose activity change, negative = inhibition, usual class: inhibitors. actives 5.4% (n = 310,000); further: nearly all actives have a fitted effect of over 60% in size
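Using a luciferase readout, inhibitors were identified by reduced reporter activity in Drosophila cells coexpressing a copper-inducible Gal4–ROR gamma fusion and UAS-driven Photinus luciferase, incubated 20 hr after 700 uM copper sulfate.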
DT40 TDP1 CPT = DT40-hTDP1 cell growth loss with CPT; chicken DT40 Tdp1-/-;hTDP1 cells + 20 nM CPT, ATP luminescence, 48 h; Potency, µM (titrated, usually from 46.2 µM), inactives show at the top dose activity change, negative = growth inhibition, usual class: inhibitors; actives 12% (n = 420,000); AID 686979; further: nearly all actives have a fitted effect of over 55% in size
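Cell growth measured by CellTiter-Glo luminescence after a minimum 48 h, 37 C compound exposure with 20 nM CPT in Tdp1-knockout DT40 cells stably expressing hTDP1, seeded 400/well; qHTS titration format.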
TDP1 inh = inhibitors of human tyrosyl-DNA phosphodiesterase TDP1; Potency, µM (doses to about 130 µM), without a hit: top-dose activity change, negative = inhibition, usual class: inhibitors; actives 0.28% (n = 350,000); recombinant TDP1, AlphaScreen DNA substrate cleavage; further: nearly all actives have a fitted effect of over 40% in size
Target sequence (Q9NUW8 whole entry, looked up): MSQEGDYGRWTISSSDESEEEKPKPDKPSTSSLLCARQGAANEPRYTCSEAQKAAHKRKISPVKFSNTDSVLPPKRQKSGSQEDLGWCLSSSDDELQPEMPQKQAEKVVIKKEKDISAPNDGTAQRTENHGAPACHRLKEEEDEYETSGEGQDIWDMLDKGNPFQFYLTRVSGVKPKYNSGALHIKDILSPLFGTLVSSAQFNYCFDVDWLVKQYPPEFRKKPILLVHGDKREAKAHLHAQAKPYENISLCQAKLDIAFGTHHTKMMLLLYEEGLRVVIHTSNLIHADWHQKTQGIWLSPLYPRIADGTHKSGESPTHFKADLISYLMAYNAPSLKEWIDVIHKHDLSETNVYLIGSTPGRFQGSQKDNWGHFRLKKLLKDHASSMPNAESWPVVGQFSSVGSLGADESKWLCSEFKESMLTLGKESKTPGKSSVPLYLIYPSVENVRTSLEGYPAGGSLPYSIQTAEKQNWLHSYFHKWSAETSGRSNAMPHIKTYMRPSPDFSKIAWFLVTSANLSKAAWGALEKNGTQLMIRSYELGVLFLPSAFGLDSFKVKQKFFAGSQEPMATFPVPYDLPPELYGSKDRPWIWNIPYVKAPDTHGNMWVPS
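Steps: enzyme plus compound, 15 min RT; add biotin/phosphotyrosine-FITC oligonucleotide (15 nM final), react 5 min; add donor/acceptor beads (10 ug/ml final), 10 min; read AlphaScreen. Tdp1 at 1 nM final.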
The depositor's hits bear a star; u = inconclusive; x = no result given; [ ] = another dose, or the depositor's remark. A selection: hits, their analogues and other compounds. The true share with any hit is near 19%. The call rests on the fitted dose curve; in most records, active means well fitted curve in the direction sought with a large enough effect; inconclusive means small, poorly fitted or top-dose-only effect, or another doubt; inactive means no such curve, though single readings can be large; an effect the other way counts as inactive or inconclusive. On the % scale 0 is the no-effect control and ±100 the full control effect; potency means the concentration at half of the fitted maximal effect.

SMILES	Gal4-VP16 FLuc	TDP1 cell noCPT	RORg inh	DT40 TDP1 CPT	TDP1 inh
CCC/C(=N\NC(=O)C1CCCC1)c1ccccc1	5.6%	15.3%	16.8%	-3.3%	0.8%[56.1 µM]
CCCNC(=O)CCCN1C(=O)CCn2nc(-c3cccn3C)cc21	x	10.4%	x	5.8%	10.1%
COc1ccc(NC(=O)c2cc3cccc(OC)c3oc2=Nc2ccc(C(=O)O)cc2)cc1OC	u	13µM*	0.447µM*	9.2µM*	5.0%
CC1CCCCC1NS(=O)(=O)c1ccc(S(=O)(=O)N2CCN(CCC#N)CC2)cc1 (stereo not given)	28.7%	-19.7%	u	-25.6%	0.0%
CCCCOC(=O)c1ccc(Nc2nc3ccc(C(=O)c4ccccc4)cc3n3cnnc23)cc1	x	16.4µM*	x	20.6µM*	5.6%
CCOC(=O)[C@]12CCC=C1N(Cc1ccccc1)C(=O)[C@H](CC(=O)NCC1CCCCC1)C2	x	u	x	-17.8%	x
O=C(O)C(Cc1ccccc1)N1C(=O)CCC1=O (stereo not given)	-1.8%	-8.5%	-2.7%	1.0%	2.6%
O=C(NCc1ccccc1)C(=O)NCC(c1ccco1)S(=O)(=O)c1cccs1 (stereo not given)	x	-25.5%	x	-6.6%	10.4%
CC1CC(C)CN(C(=S)SCc2nc(N)nc(Nc3ccccc3)n2)C1 (stereo not given)	u	u	5.62µM*	u	4.8%
Cc1ccc(Cl)cc1NC(=O)NCCN1CCCCC1	-2.9%	-15.7%	-17.8%	24.8%	x
CCC1Oc2ccccc2N(CC(=O)N2CCOCC2)C1=O (stereo not given)	1.4%	-12.5%	-8.6%	9.4%	5.6%
COc1cc2c(NC3CCN(C(C)C)CC3)nc(N3CCCN(C)CC3)nc2cc1OCCCN1CCCC1	x	3.55µM*	x	5.01µM*	x
COc1ccccc1NC(=O)Cn1nc(-c2ccncc2)nc1SCC(=O)NC1CCCC1	-7.6%[10 µM]	14.6µM*	0.2%	13µM*	-7.9%
CCOc1ccc(NC(=O)Cn2c(=O)n(CCCCCC(=O)NCc3ccccc3)c(=O)c3sccc32)cc1	x	16.4µM*	x	u	-0.9%
CC(C)CC(NC(=O)CN)C(=O)NC(Cc1ccccc1)C(=O)O (stereo not given)	-23.6%	-9.4%	11.2%	8.9%	10.5%[56.1 µM]
O=S(=O)(c1ccc2c(c1)OCCO2)N1CCN(c2nc(-c3cccnc3)nc3ccccc23)CC1	5.3%	x	0.2%	x	0.0%
COc1ccccc1C(=O)Nc1ccccc1SC(=O)c1ccccc1OC	u	2.59µM*	u	2.59µM*	x
Cc1nc(C)c(-c2csc(Nc3ccc(F)cc3)n2)s1	-2.7%	u	14.2%	u	8.4%
COc1ccc(-n2cnc3cc([N+](=O)[O-])ccc32)cc1	26.1%	-17.3%	11.9%	1.8%	2.5%
C[C@@H]1COC(=O)[C@H](CC(=O)OC(C)(C)C)C/C=C\C[C@@H](CC(=O)N[C@H](CO)Cc2ccccc2)C(=O)N1	x	-2.5%	x	-1.5%	2.3%
COc1ccc(C(C)(NC(C)=O)c2nc(-c3ccc(F)c(Cl)c3)cs2)cc1 (stereo not given)	x	23.1µM*	x	18.4µM*	x
COCCCn1c(SCc2ccccc2F)nc2c(sc3ccccc32)c1=O	x	14.6µM*	x	u	6.4%
CCCCOC(=O)c1cccc(NC(=O)c2cc3ccccc3o2)c1	x	5.17µM*	x	13µM*	-0.4%[12.3 µM]
COc1ccc(-n2cnc(N)c2C(=O)c2cccc([N+](=O)[O-])c2)cc1	-19.1%	u	11.2µM*	16.4µM*	2.6%
CC(=O)Nc1ccc(C2=NN(C)C(=NCc3ccccc3)SC2)cc1	1.2%	u	0.1%	u	0.0%
NS(=O)(=O)c1ccc(CCNCc2ccccc2OCc2ccc(F)cc2)cc1	-0.3%	20.6µM*	17.0%	u	x
COc1ccnc(CN(C)C(=O)C2CCC(=O)N(CCN(C)C)C2)c1 (stereo not given)	-0.9%	3.9%	-17.8%	-10.5%	4.5%
OCc1nc2ccccc2n1CC(O)Cn1ccc2ccccc21 (stereo not given)	u	13µM*	u	16.4µM*	9.1%
